Assay results published in PubChem BioAssay (NCI).
“And” between values parts separate entries of the source, which are not always exact repeats. Equal values may be shown once. About 83,000 compounds went through this panel and 20% of them were active in at least one assay; those are over-represented in the sample as a whole.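 Growth was measured after 48 h exposure to one concentration of compound in 96-well plates. Values under 10 count as active.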 Unmarked numbers belong to inactive results. The source made the active and inactive calls.

test system: MDA-MB-468 breast; experiment: NCI-60 one-dose screen, 48 h (100 = growth as untreated, 0 = no growth, -100 = all killed); conditions: 10 µM unless noted

Q: `CC1=NN(c2cccc(Cl)c2)C(=O)/C1=C\C=C\c1ccccc1` was tested. Which growth did it give?
A: Its growth is 9.96% (active).

Q: `O=C(/C=C/c1cccs1)Nc1ncc(Cc2ccc(Cl)c(Cl)c2)s1` was tested. Which growth did it give?
A: The growth was 58.2%.

Q: With `COC(=O)C1=C(C(=O)ON)[C@@H]2C=C[C@@]1([C@@H](Cc1ccccc1)Nc1ccccc1)O2` as the molecule, how does the growth read?
A: Its growth is -38.8% (active).

Q: For `Clc1ccc(-c2n[nH]c3c2Cc2ccccc2-3)cc1Cl`, which growth is on record?
A: The growth was 75.3%.

Q: For `NNC(=O)CNC(=O)Nc1n[nH]c(=S)s1`, which growth is on record?
A: The growth was 111%.

Q: With `COc1ccc(/C(C)=N/NC(=O)CSc2nc3ccccc3c(=O)n2CCc2ccc(S(N)(=O)=O)cc2)cc1` as the molecule, how does the growth read?
A: Its growth is 33.8%.

Q: Which growth does the source give for `Cn1c2ccccc2c2c3c(c4c5cc(Br)ccc5n(C)c4c21)C(=O)N(O)C3=O` here?
A: The growth was -0.278% (active).

Q: How did the growth turn out when `CS(=O)(=O)N1CCN(Cc2cc3nc(-c4cccc5[nH]ncc45)nc(N4CCOCC4)c3s2)CC1` was run?
A: The growth was -19.6% (active).

Q: `O=CNc1ccc2c(c1)Cc1cc([N+](=O)[O-])ccc1-2` was tested. Which growth did it give?
A: The growth was -29.6% (active).

Q: Which growth does the source give for `COc1ccc2c(c1)C(C)Cc1c(ncnc1-n1cnc3ccccc31)N2C` (stereo not given) here?
A: Its growth is 27.3%.

Q: How did the growth turn out when `CN1CCN=C1c1ccc(NC(=O)c2ccc(C(=O)Nc3ccc(C4=NCCN4C)cc3)cc2)cc1` was run?
A: Its growth is 81.2%.

Q: For `Cc1cc(C)c(O)c(CNCCCNCc2cc(C)cc(C)c2O)c1`, which growth is on record?
A: Its growth is 7.95% (active).

Q: For `COc1cc(/C=C2\CN(C)CC3=C2Nc2nc(SC)[nH]c(=O)c2C3c2cc(OC)c(OC)c(OC)c2)cc(OC)c1OC` (stereo not given), which growth is on record?
A: Its growth is 39.5%.

Q: With `C#Cc1cc(C(=O)Nc2ccc(CNCCN3CCOCC3)c(C(F)(F)F)c2)ccc1C` as the molecule, how does the growth read?
A: Its growth is 82.8%.

Q: Which growth does the source give for `CCOc1ccc(-c2cc(C3(S(=O)(=O)c4ccc(C)cc4)CC=CC3)on2)cc1` here?
A: The growth was 72%.

Q: How did the growth turn out when `CCCCCCCOc1cccc(/C=C2\N=C3SCCCN3C2=O)c1` was run?
A: Its growth is 89.2%.

Q: For `CCc1ccc(-c2nnc(COc3ccc(-c4nc5ccc(C)cc5[nH]4)cc3OC)o2)cc1`, which growth is on record?
A: Its growth is 63.1%.

Q: Which growth does the source give for `N#Cc1ccc(/C=C/C(=O)c2ccccc2)cc1` here?
A: The growth was 43.5% and 48.9%.

Q: Which growth does the source give for `COC(=O)c1ccc(Cn2cnc3c(N)ncnc32)cc1` here?
A: The growth was 106%.

Q: How did the growth turn out when `O=S(=O)(O)c1ccc(Cl)c(Cl)c1` was run?
A: The growth was 115%.

Q: With `COc1ccc2c(c1)N(CCO)C1=C(C(=O)OC1)C2c1cccc(F)c1` (stereo not given) as the molecule, how does the growth read?
A: The growth was 7.89% (active).

Q: How did the growth turn out when `Cc1ccc(-c2nc(SCC(=O)N3CCN(c4cc5c(cc4F)c(=O)c(C(=O)O)cn5C4CC4)CC3)nc(Cl)c2C#N)cc1` was run?
A: Its growth is 95%.

Q: `O=C(NCc1ccccc1)c1ccc2c(c1)NC(=O)[C@@H]1CCCN21` was tested. Which growth did it give?
A: The growth was 103%.

Q: How did the growth turn out when `Oc1cccc2ccc(N/N=C/c3cc(CN4CCCCC4)c(O)c4ncccc34)nc12` was run?
A: Its growth is -26.3% (active).

Q: How did the growth turn out when `CCN1CCN(Cc2ccc(C(=O)Nc3ccc(C)c(Oc4ccc(-c5[nH]nc6ncnc(N)c56)cc4)c3)cc2C(F)(F)F)CC1` was run?
A: The growth was 118%.

Q: For `Cc1cc(NS(=O)(=O)c2ccc(N=Nc3cc(N=Nc4ccc(S(=O)(=O)Nc5cc(C)nc(C)n5)cc4)c4c(NC(=O)C(Cl)Cl)cccc4c3OC(=O)C(Cl)Cl)cc2)nc(C)n1` (tested in a mixture with another compound), which growth is on record?
A: Its growth is 103% and 78.5%.

Q: For `COc1ccc2cc(C(C)C(=O)Nc3ccc(-c4n[nH]c(=S)n4C4CCCCC4)cc3)ccc2c1` (stereo not given), which growth is on record?
A: Its growth is 111%.

Q: With `COc1ccc(C(C)=C(c2ccc(OCCN(C)C)cc2)c2ccc(OCCN(C)C)cc2)cc1` as the molecule, how does the growth read?
A: The growth was -76.9% (active).

Q: Which growth does the source give for `NC1=Nc2cc(OCCCCN3Cc4ccccc4C3)c(OCC3CC3)cc2C12CCCC2` here?
A: Its growth is 7.97% (active).

Q: Which growth does the source give for `FC(F)(F)c1ccc2nc(-c3nc(-c4ccccc4)n4ccccc34)[nH]c2c1` here?
A: Its growth is 83.4%.

Q: How did the growth turn out when `C=C1C(=O)O[C@H]2[C@H]1CC/C(COC(=O)c1cc(OC)c(OC)c(OC)c1)=C\CC[C@@]1(C)O[C@@H]21` was run?
A: Its growth is -33.2% (active).

Q: With `CC(C)C1=NOC(=O)C1=Cc1cn(-c2ccccc2)nc1-c1cccc([N+](=O)[O-])c1` as the molecule, how does the growth read?
A: Its growth is 86.6%.

Q: How did the growth turn out when `N#Cc1c(-c2ccc(Cl)cc2)nc2c(-c3ccccc3)c(Nc3ccccc3)nn2c1N` was run?
A: Its growth is 53.4%.

Q: How did the growth turn out when `Cc1cc2nc(C(Cl)Cl)nc(-c3ccco3)n2n1` was run?
A: Its growth is -34% (active).

Q: With `CCSc1nnc2c3cc(Br)ccc3n(C)c2n1` as the molecule, how does the growth read?
A: The growth was 115%.

Q: Which growth does the source give for `Cc1cccc(NC(=O)N/C(N)=N/c2nc(C)c(C)s2)c1` here?
A: The growth was 14%.

Q: Which growth does the source give for `NNC(=O)Cc1ccccc1` here?
A: The growth was 92.3%.

Q: How did the growth turn out when `CCCCCCCCCC(C)NC(=O)CCl` (stereo not given) was run?
A: Its growth is 95.4%.

Q: Which growth does the source give for `C=CCc1cc(OC)c(OC)c(OC)c1` here?
A: The growth was 91%.

Q: For `N#CC1CCc2c(c(-c3ccc4nc(N)sc4c3)nc3ccc4[nH]ncc4c23)C1` (stereo not given), which growth is on record?
A: Its growth is 21.4%.
